Substitutions are numbered along the chain they refer to.
Assays:
Assay in all cases: HT-SELEX; high values mean tight binding
Details in all cases: protein: recombinant; vector His6-GST; dsDNA, one strand shown
SALL4 ZFC4 WT (HT-SELEX) = biological target: T1, SALL4 ZFC4 WT (HT-SELEX) (Mus musculus, UniProt Q8BX22 870-940)
T1 sequence: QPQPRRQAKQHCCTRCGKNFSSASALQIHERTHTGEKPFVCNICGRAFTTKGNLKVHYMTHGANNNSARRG
Outline: (§1)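 Binding signal is defined as the fold change of each canonical k-mer's read fraction versus the initial random library. Selections used 1 µg of purified recombinant mouse SALL4 zinc finger cluster 4 (residues 870–940) with library DNA (1.5 µg first cycle, 200 ng later) in 100 µl of 10 mM Tris–HCl pH 7.5, 50 mM NaCl, poly(dI-dC) and DTT, for 10 min at room temperature, followed by Ni2+ bead capture, washing and PCR. Up to 6 such cycles were run in triplicate before MiSeq sequencing and 6-mer scanning.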

[1] = biological target: T2, SALL4 ZFC4 R900W (HT-SELEX) (Mus musculus, UniProt Q8BX22 870-940, R900W)
T2 sequence: T1 sequence with R31W
Outline: as §1

[2] = biological target: T3, SALL4 ZFC4 G921D (HT-SELEX) (Mus musculus, UniProt Q8BX22 870-940, G921D)
T3 sequence: T1 sequence with G52D
Outline: as §1

Row | Sequence | binding signal (SALL4 ZFC4 WT (HT-SELEX)) [fold-change vs cycle 0] | binding signal [1] [fold-change vs cycle 0] | binding signal [2] [fold-change vs cycle 0]
1 | GTTCAA | 1.2 ± 0.0638 | 1.34 ± 0.0679 | 1.3 ± 0.0535
2 | GAAGAC | 0.8159 ± 0.00405 | 0.962 ± 0.00987 | 0.993 ± 0.0221
3 | AATACA | 2.08 ± 0.131 | 1.92 ± 0.0574 | 1.74 ± 0.0979
4 | AACGGT | 0.689 ± 0.0523 | 0.7682 ± 0.0076 | 0.832 ± 0.0229
5 | CTCCCA | 0.474 ± 0.0284 | 0.569 ± 0.0121 | 0.655 ± 0.0274
6 | GCTCAC | 0.361 ± 0.0205 | 0.415 ± 0.0136 | 0.554 ± 0.021
7 | ATTAAC | 2.04 ± 0.0632 | 2.1 ± 0.104 | 1.83 ± 0.178
8 | GGATGA | 0.897 ± 0.0305 | 1.01 ± 0.0334 | 1.02 ± 0.0224
9 | AGCACA | 0.64 ± 0.039 | 0.77 ± 0.0406 | 0.894 ± 0.0466
10 | GTTGAA | 1.18 ± 0.0583 | 1.34 ± 0.0591 | 1.3 ± 0.109
11 | ACGACC | 0.308 ± 0.026 | 0.378 ± 0.0333 | 0.508 ± 0.0872
12 | CCCCAA | 0.421 ± 0.0191 | 0.471 ± 0.00864 | 0.561 ± 0.0695
13 | GGATCA | 0.841 ± 0.0365 | 0.972 ± 0.0131 | 1.03 ± 0.0289
14 | GGACGA | 0.34 ± 0.0131 | 0.412 ± 0.0156 | 0.498 ± 0.0522
15 | CGTACA | 0.639 ± 0.0345 | 0.729 ± 0.0226 | 0.802 ± 0.0376
16 | AGATGG | 0.853 ± 0.0339 | 0.933 ± 0.00507 | 0.962 ± 0.0157
17 | ATGGTA | 1.45 ± 0.0382 | 1.48 ± 0.0495 | 1.4 ± 0.052
18 | GTGCAA | 0.539 ± 0.0349 | 0.616 ± 0.0276 | 0.721 ± 0.0304
19 | GCTCTA | 0.572 ± 0.0244 | 0.686 ± 0.0351 | 0.788 ± 0.0186
20 | AGACAC | 0.683 ± 0.0462 | 0.821 ± 0.037 | 0.923 ± 0.0183

Row | Sequence | binding signal (SALL4 ZFC4 WT (HT-SELEX)) [fold-change vs cycle 0] | binding signal [1] [fold-change vs cycle 0] | binding signal [2] [fold-change vs cycle 0]
21 | AGGTCG | 0.312 ± 0.0215 | 0.372 ± 0.0129 | 0.511 ± 0.0677
22 | CAACCC | 0.417 ± 0.0301 | 0.488 ± 0.0225 | 0.582 ± 0.0463
23 | ACCTGG | 0.46 ± 0.021 | 0.537 ± 0.0102 | 0.635 ± 0.0393
24 | CATGCC | 0.31 ± 0.0224 | 0.354 ± 0.0129 | 0.48 ± 0.0491
25 | CAGAGA | 0.765 ± 0.0216 | 0.92 ± 0.0161 | 0.951 ± 0.0212
26 | AATGGG | 0.774 ± 0.0508 | 0.854 ± 0.0662 | 0.883 ± 0.0427
27 | AGACAT | 1.29 ± 0.0778 | 1.45 ± 0.0615 | 1.37 ± 0.0528
28 | GTCACA | 0.677 ± 0.0487 | 0.804 ± 0.0553 | 0.861 ± 0.0406
29 | AGATAC | 1.32 ± 0.0304 | 1.44 ± 0.052 | 1.4 ± 0.118
30 | GATCTA | 1.25 ± 0.0377 | 1.36 ± 0.0544 | 1.41 ± 0.0811
31 | AGCTTA | 1.21 ± 0.0616 | 1.28 ± 0.0778 | 1.27 ± 0.0883
32 | TCAGGA | 0.887 ± 0.0551 | 1.02 ± 0.0319 | 1.03 ± 0.0207
33 | AGGGAG | 0.59 ± 0.0373 | 0.667 ± 0.0517 | 0.737 ± 0.0368
34 | TCGAGA | 0.763 ± 0.0625 | 0.863 ± 0.0493 | 0.945 ± 0.0348
35 | AGAATG | 1.34 ± 0.0249 | 1.52 ± 0.0481 | 1.35 ± 0.0697
36 | GAAAGA | 1.32 ± 0.0648 | 1.52 ± 0.0726 | 1.36 ± 0.0863
37 | AACGGG | 0.4 ± 0.0225 | 0.466 ± 0.0176 | 0.54 ± 0.0483
38 | GACAAC | 0.673 ± 0.0124 | 0.798 ± 0.0444 | 0.89 ± 0.0263
39 | AGTCAA | 1.21 ± 0.0262 | 1.409 ± 0.0091 | 1.34 ± 0.0532
40 | GATATC | 1.46 ± 0.0542 | 1.45 ± 0.075 | 1.39 ± 0.0375

Row | Sequence | binding signal (SALL4 ZFC4 WT (HT-SELEX)) [fold-change vs cycle 0] | binding signal [1] [fold-change vs cycle 0] | binding signal [2] [fold-change vs cycle 0]
41 | CCAGTC | 0.437 ± 0.0378 | 0.533 ± 0.0426 | 0.62 ± 0.0337
42 | CTGACA | 0.738 ± 0.0153 | 0.843 ± 0.0362 | 0.914 ± 0.0368
43 | CAGGAC | 0.423 ± 0.0322 | 0.487 ± 0.0192 | 0.578 ± 0.0205
44 | AAGTAC | 1.23 ± 0.0679 | 1.37 ± 0.0898 | 1.31 ± 0.0947
45 | CTAACC | 0.863 ± 0.0299 | 0.983 ± 0.0562 | 1.01 ± 0.0396
46 | GGGGGA | 0.31 ± 0.0219 | 0.349 ± 0.0327 | 0.439 ± 0.0654
47 | CAGACG | 0.352 ± 0.0274 | 0.442 ± 0.0268 | 0.571 ± 0.085
48 | AATAAA | 3.71 ± 0.274 | 2.68 ± 0.197 | 2.21 ± 0.297
49 | AGAAAG | 1.31 ± 0.0378 | 1.52 ± 0.0945 | 1.36 ± 0.112
50 | CACATA | 1.22 ± 0.0607 | 1.28 ± 0.0534 | 1.25 ± 0.0582
51 | TCCCGA | 0.394 ± 0.0144 | 0.445 ± 0.019 | 0.562 ± 0.0681
52 | CCTCCC | 0.317 ± 0.0293 | 0.372 ± 0.0347 | 0.467 ± 0.0525
53 | ACGGGA | 0.422 ± 0.0189 | 0.506 ± 0.0223 | 0.583 ± 0.0299
54 | ATTAGG | 1.38 ± 0.0909 | 1.48 ± 0.0913 | 1.4 ± 0.0983
55 | TAAGCA | 1.282 ± 0.00819 | 1.3 ± 0.0615 | 1.26 ± 0.0364
56 | ATAAAA | 3.85 ± 0.323 | 2.43 ± 0.199 | 2.07 ± 0.279
57 | ACCTTG | 0.8287 ± 0.00258 | 0.986 ± 0.024 | 1 ± 0.0262
58 | ACCTAT | 1.37 ± 0.0376 | 1.45 ± 0.0775 | 1.43 ± 0.0809
59 | AAAGAG | 1.26 ± 0.0407 | 1.46 ± 0.0773 | 1.33 ± 0.0951
60 | ACGAGT | 0.767 ± 0.0224 | 0.897 ± 0.033 | 0.922 ± 0.0421

— publication PMC9838217, “Structure of SALL4 zinc finger domain reveals link between AT-rich DNA binding and Okihiro syndrome”
